In PubChem BioAssay (NCI):
The panel holds about 79,000 compounds, 15% with a hit somewhere; the sample as a whole holds those more often. Active and inactive are the calls of the source. Cut-off read from the data, not from the text of the source: active = growth inhibition above about 70%; inactive = the rest.

Columns and labels:
[1] = NCI Yeast Anticancer Drug Screen. Data for the rad52 strain (AID 147);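 note: 0% = growth of vehicle-treated control cultures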; conditions: S. cerevisiae rad52 mutant growth inhibition, active compounds read high
Outline: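 DNA repair-defective yeast; compound exposure; growth scored against vehicle controls.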

[2] = NCI Yeast Anticancer Drug Screen. Data for the wt1 strain (AID 149);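 note: 0% = growth of vehicle-treated wt1 cultures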; conditions: S. cerevisiae wt1 strain (SPY 50644) growth inhibition, active compounds read high
Outline: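 The wt1 strain was treated with compounds, and growth was compared with vehicle-treated cultures to give inhibition.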

[3] = NCI Yeast Anticancer Drug Screen. Data for the rad50EPP+ strain (AID 151);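 note: 0% = growth of vehicle-treated control cultures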; conditions: S. cerevisiae rad50 mutant strain, active compounds read high
Outline: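 rad50EPP+ yeast treated with test compounds. Readout: growth vs vehicle control.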

[4] = NCI Yeast Anticancer Drug Screen. Data for the mgt1 strain (AID 153); conditions: S. cerevisiae mgt1 mutant growth inhibition, active compounds read high
Outline: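 Growth inhibition relative to vehicle controls was scored for the mgt1 yeast strain after compound exposure.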

[5] = NCI Yeast Anticancer Drug Screen. Data for the rad50 strain (AID 155);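 note: 0% = growth of vehicle-only cultures of the same strain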; conditions: S. cerevisiae rad50 strain growth inhibition, active compounds read high
Outline: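 Cells are treated with compound, grown, and their growth is then scored against vehicle-only cultures of the same repair-deficient yeast strain.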

[6] = NCI Yeast Anticancer Drug Screen. Data for the mec2-1 strain (AID 157); conditions: S. cerevisiae mec2-1 strain, active compounds read high
Outline: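 Growth inhibition is read against vehicle-treated controls after compound exposure of the mec2-1 yeast strain, which is defective in DNA damage repair or cell cycle control.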

[7] = NCI Yeast Anticancer Drug Screen. Data for the sgs1 mgt1 strain (AID 161);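 note: 0% = growth of cultures given vehicle only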; conditions: S. cerevisiae sgs1 mgt1 strain, active compounds read high
Outline: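 Percent growth inhibition was derived by comparing compound-exposed mutant yeast with vehicle-exposed cultures. The strain carries alterations in DNA damage repair.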

[8] = NCI Yeast Anticancer Drug Screen. Data for the cln2 rad14 strain (AID 165);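 note: 0% = growth equal to vehicle treated cultures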; conditions: S. cerevisiae cln2 rad14 strain, active compounds read high
Outline: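 Growth inhibition, relative to vehicle-treated controls, is the read-out. The test organism is a yeast strain with defined genetic alterations, cln2 rad14.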

[9] = NCI Yeast Anticancer Drug Screen. Data for the bub3 strain (AID 167); conditions: S. cerevisiae bub3 mutant strain, active compounds read high
Outline: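 Part of a panel of yeast mutants defective in DNA damage repair or cell cycle regulation. Each strain is grown with compound, and inhibition is calculated relative to solvent-treated cultures.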

[10] = NCI Yeast Anticancer Drug Screen. Data for the wt2 strain (AID 169);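 note: 0% = growth of vehicle-treated yeast cultures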; conditions: S. cerevisiae wt2 strain growth inhibition, active compounds read high
Outline: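 Compound exposure of yeast; growth compared with vehicle controls; inhibition reported.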

[11] = NCI Yeast Anticancer Drug Screen. Data for the mlh1 strain (AID 171);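 note: 0% = growth of vehicle-treated control cultures of the same strain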; conditions: S. cerevisiae mlh1 strain growth inhibition, active compounds read high
Outline: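 Compounds are applied to a genetically altered yeast strain, and its growth is compared with that of vehicle-treated cultures to give percent inhibition.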

[12] = NCI Yeast Anticancer Drug Screen. Data for the sgs1 strain (AID 173);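 note: 0% = growth of vehicle-only control cultures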; conditions: S. cerevisiae sgs1 mutant, active compounds read high
Outline: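 Compounds applied to genetically altered yeast; growth compared with vehicle-treated cultures to give % inhibition.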

[13] = NCI Yeast Anticancer Drug Screen. Data for the mlh1 rad18 strain (AID 175); conditions: S. cerevisiae mlh1 rad18 strain growth inhibition, active compounds read high
Outline: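 Cells of a genetically altered yeast strain, deficient in DNA damage repair, were treated with compound. Their growth was then compared with that of vehicle-treated cultures to give inhibition.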

[14] = NCI Yeast Anticancer Drug Screen. Data for the rad18 strain (AID 177); conditions: S. cerevisiae rad18 mutant growth inhibition, active compounds read high
Outline: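 Compounds are applied to a repair-deficient yeast strain, and growth is compared with that of vehicle-treated cultures to give percent inhibition.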

[15] = NCI Yeast Anticancer Drug Screen. Data for the CLN2oe strain (AID 163);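 note: 0% = growth of vehicle-only control cultures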; conditions: S. cerevisiae CLN2oe strain, active compounds read high
Outline: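 Compound-treated yeast; growth vs vehicle ctrl = % inhibition. Genetically altered strain (cell-cycle control).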

[16] = NCI Yeast Anticancer Drug Screen. Data for the rad14 strain (AID 159);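 note: 0% = growth of vehicle-treated control cultures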; conditions: S. cerevisiae rad14 strain growth inhibition, active compounds read high
Outline: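 Readout: yeast growth inhibition, referenced to vehicle-only cultures. Strain bears a defined alteration in DNA damage repair.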

[17] = at 5.0 µM (retest, dose inferred, filed as 0.5)
[18] = at 50.0 µM (retest, dose inferred, filed as 5.0)

Measured: growth inhibition

COc1cc2c(c(OC)c1OC)-c1c(cc3c(c1OC)OCO3)CC(C)C(C)(O)C2OC(=O)c1ccccc1 (stereo unspecified)
inactive: [1]; at 1.2 µM -26% | [1]; at 3.7 µM -15% | [1]; at 11.0 µM -25% | [1]; at 33.0 µM -22% | [1]; at 100.0 µM 47% | [2]; at 1.2 µM -16% | [2]; at 3.7 µM -26% | [2]; at 11.0 µM -10% | [2]; at 33.0 µM 7% | [2]; at 100.0 µM 3% | [3]; at 1.2 µM -2% | [3]; at 3.7 µM -19% | [3]; at 11.0 µM -26% | [3]; at 33.0 µM -21% | [3]; at 100.0 µM 5% | [4]; at 1.2 µM -5% | [4]; at 3.7 µM -9% | [4]; at 11.0 µM -14% | [4]; at 33.0 µM -17% | [5]; at 1.2 µM -53% | [5]; at 3.7 µM -18% | [5]; [17] -3% | [5]; at 11.0 µM -25% | [5]; at 33.0 µM -17% | [5]; [18] 40% | [5]; at 100.0 µM 50% | [6]; at 1.2 µM -2% | [6]; at 3.7 µM 12% | [6]; [17] -8% | [6]; at 11.0 µM 16% | [6]; at 33.0 µM 12% | [6]; [18] 13% | [6]; at 50.0 µM 55.5% | [6]; at 100.0 µM 34% | [7]; [17] 19% | [7]; [18] 68% | [8]; [17] 10% | [8]; [18] 68% | [8]; at 50.0 µM 50.2% | [9]; at 1.2 µM -8% | [9]; at 3.7 µM 11% | [9]; [17] -2% | [9]; at 11.0 µM 10% | [9]; at 33.0 µM 22% | [9]; [18] 49% | [9]; at 100.0 µM 36% | [10]; at 1.2 µM -26% | [10]; at 3.7 µM -28% | [10]; at 11.0 µM -29% | [10]; at 33.0 µM 33% | [11]; at 1.2 µM -13% | [11]; at 3.7 µM -6% | [11]; at 11.0 µM -13% | [11]; at 33.0 µM -9% | [11]; at 100.0 µM 56% | [12]; at 1.2 µM -1% | [12]; at 3.7 µM -9% | [12]; at 11.0 µM 9% | [12]; at 33.0 µM -6% | [12]; at 100.0 µM 69% | [13]; [17] 3% | [13]; [18] 47% | [14]; at 1.2 µM -45% | [14]; at 3.7 µM -37% | [14]; at 11.0 µM -26% | [14]; at 33.0 µM -10% | [14]; at 100.0 µM 46%
active: [4]; at 100.0 µM 70% | [5]; at 50.0 µM 71.2% | [7]; at 50.0 µM 85.4% | [9]; at 50.0 µM 72.2% | [10]; at 100.0 µM 93% | [13]; at 50.0 µM 87.8%

O=C(O)c1cccc(-c2c3ccc(=O)cc-3oc3cc(O)ccc23)c1
inactive: [1]; at 1.2 µM -4% | [1]; at 3.7 µM 26% | [1]; at 11.0 µM 23% | [1]; at 33.0 µM 62% | [2]; at 1.2 µM -10% | [2]; at 3.7 µM -5% | [2]; at 11.0 µM 18% | [3]; at 1.2 µM -10% | [3]; at 3.7 µM 3% | [3]; at 11.0 µM 1% | [3]; at 33.0 µM -2% | [3]; at 100.0 µM 25% | [4]; at 1.2 µM 21% | [4]; at 3.7 µM 12% | [4]; at 11.0 µM 43% | [5]; at 1.2 µM 9% | [5]; at 3.7 µM 13% | [5]; at 11.0 µM 22% | [5]; at 33.0 µM 65% | [5]; at 50.0 µM 63.6% | [6]; at 1.2 µM 14% | [6]; at 3.7 µM 14% | [6]; at 11.0 µM 36% | [6]; at 50.0 µM 23.1% | [7]; [17] 0% | [7]; [18] 39% | [7]; at 50.0 µM 54.2% | [15]; at 1.2 µM 11% | [15]; at 3.7 µM -13% | [15]; at 11.0 µM -4% | [15]; at 33.0 µM 61% | [8]; [17] 33% | [8]; [18] 69% | [8]; at 50.0 µM 51% | [9]; at 1.2 µM 10% | [9]; at 3.7 µM 29% | [9]; [17] 53% | [9]; at 11.0 µM 49% | [9]; [18] 69% | [9]; at 50.0 µM 62.9% | [10]; at 1.2 µM -33% | [10]; at 3.7 µM -31% | [10]; at 11.0 µM -1% | [11]; at 1.2 µM -23% | [11]; at 3.7 µM -6% | [11]; at 11.0 µM 39% | [12]; at 1.2 µM 16% | [12]; at 3.7 µM 35% | [12]; at 11.0 µM 44% | [13]; at 50.0 µM 47.8% | [14]; at 1.2 µM -3% | [14]; at 3.7 µM 6% | [14]; at 11.0 µM 41%
active: [1]; at 100.0 µM 85% | [2]; at 33.0 µM 77% | [2]; at 100.0 µM 96% | [4]; at 33.0 µM 80% | [4]; at 100.0 µM 97% | [5]; [17] 90% | [5]; [18] 99% | [5]; at 100.0 µM 90% | [6]; [17] 94% | [6]; at 33.0 µM 84% | [6]; [18] 99% | [6]; at 100.0 µM 96% | [15]; at 100.0 µM 96% | [9]; at 33.0 µM 79% | [9]; at 100.0 µM 92% | [10]; at 33.0 µM 76% | [10]; at 100.0 µM 95% | [11]; at 33.0 µM 78% | [11]; at 100.0 µM 93% | [12]; at 33.0 µM 83% | [12]; at 100.0 µM 92% | [13]; [17] 94% | [13]; [18] 99% | [14]; at 33.0 µM 71% | [14]; at 100.0 µM 89%

BrCc1cccc2ccc3cccc(CBr)c3c12
inactive: [1]; at 1.2 µM -3% | [1]; at 3.7 µM -4% | [1]; at 11.0 µM -1% | [1]; at 33.0 µM 2% | [1]; at 100.0 µM 10% | [2]; at 1.2 µM -3% | [2]; at 3.7 µM -3% | [2]; at 11.0 µM -4% | [2]; at 33.0 µM -8% | [2]; at 100.0 µM -7% | [3]; at 1.2 µM -4% | [3]; at 3.7 µM 0% | [3]; at 11.0 µM 12% | [3]; at 33.0 µM 18% | [3]; at 100.0 µM 24% | [4]; at 1.2 µM 2% | [4]; at 3.7 µM 0% | [4]; at 11.0 µM 1% | [4]; at 33.0 µM -2% | [4]; at 100.0 µM 3% | [5]; at 1.2 µM -3% | [5]; at 3.7 µM -3% | [5]; [17] -1% | [5]; at 11.0 µM 0% | [5]; at 33.0 µM 1% | [5]; at 50.0 µM 66.3% | [5]; at 100.0 µM 10% | [16]; at 1.2 µM -2% | [16]; at 3.7 µM -2%
active: [5]; [18] 85%
